Results as given in ChEMBL document CHEMBL3988442, “University of Dundee, Small-Polar-MMV Screening Library” (2021).
The whole screen tested about 48,000 compounds, of which about 13,000 (27%) showed an effect of 50% or more. The list shows a part of the results.

The compounds below were run on Wolbachia pipientis (assay: Anti-Wolbachia Cell-Based Screen). Settings: 5 µM.
Type: functional
Parameters: scale not given: in the data most compounds retested in dose-response had high values

Structure (SMILES)	Percent Effect [%]
CSc1ccc(C(=O)N2CC(=O)N(CC(C)(C)C)CC(O)C2)cc1 (centres undefined)	76.9
O=C(CCC1CCCC1)NCc1nnc2ccccn12	1.32
O=S(=O)(CCNCc1ccc(Cl)cc1)N1CCOCC1	-1.046
CN(CC1Cc2ccccc2CN1C)c1nc(N)nc2c1CCNCC2 (centres undefined)	-3.797
O=C(Cc1ccccc1)N1CCn2cc(Cn3cncn3)nc2C1	14.97
Cc1occc1C(=O)N1CCCN(Cc2nccn2C)CC1	92.51
COCC(=O)N1CCN(C(=O)c2cccs2)[C@@H](C(=O)OC)C1	-3.923
Cc1[nH]ccc1C(=O)N1CCC(c2nnc(Cn3cccn3)n2C)CC1	-8.959
CC(C)CNC(=O)CCN1C(=O)CCc2cc(F)ccc21	-21.96
Cc1ccc(-n2nnc(C(=O)O)c2C)c(C)c1	89.24
Cc1ccc(N2CC[C@H]3C[C@H](C(=O)NCc4ccco4)O[C@@H]3C2)cc1.O=C(O)C(F)(F)F	96.02
COc1ccc(CC(=O)N2CCc3nnc(N(C)C)cc3C2)cc1F	-3.012
CS(=O)(=O)N1C[C@H](C(=O)Nc2cccnc2)C[C@H]2OCC[C@H]21.O=C(O)C(F)(F)F	-10.82
Cc1cccnc1[C@H](C)NC(=O)Cc1cc2c(cc1Cl)OCCO2	3.322
CCS(=O)(=O)N1CCc2ncnc(OC)c2CC1	0.7096
CC(C)c1nnc2n1CCN(C(=O)c1ccnc(N(C)C)c1)C2	-1.642
CN(C)CCN1CCOCC2(CCCN(C(=O)c3ccoc3)C2)C1.O=C(O)C(F)(F)F.O=C(O)C(F)(F)F (centres undefined)	-7.918
Cc1cnn(CC2CN(Cc3nc4ccccc4nc3C)CCO2)c1 (centres undefined)	-8.261
CC(C)CCn1ccc(NC2CCSC2)n1 (centres undefined)	-1.669
Cc1nccn1-c1cncc(C2CCCN2Cc2ccccc2)n1 (centres undefined)	97.46
Cc1ccccc1-c1cncc(C2CCN(C)CC2)n1	-14.26
O=C1CN(C(=O)C2CCOC2)CCN1Cc1ccc(Cl)cc1 (centres undefined)	-11.12
Cc1nc[nH]c1C(=O)N1CC[C@@H](NC(=O)c2ccccn2)[C@H](O)C1	-7.66
O=C(NCc1ccc(-n2cncn2)nc1)c1cc[nH]n1	86.29
COCCCNC(=O)NCc1nc(C)c(C)o1	1.858
Cc1nc(CN(C)C2CCN(CC3CCCC3)C2)no1 (centres undefined)	93.14
CC(C)c1ccc(C(O)Cn2c(=O)c(C#N)cn(C3CC3)c2=O)cc1 (centres undefined)	-1.509
CCCn1nnnc1CSc1nccn1CC	-2.029
Cc1cc(C2CCCN(CCNS(=O)(=O)c3ccccc3)C2)n[nH]1 (centres undefined)	94.49
